# The source made the active and inactive calls. Unless noted, no rule for the calls is given here.
# Assays:
# [1] = system: Wnt5a (protein binding on small-molecule microarray); assay: small molecules binding Wnt5a protein – biophysical, small-molecule microarray, 635/667 nm fluorescence, primary screen (AID 1142); conditions: 635 nm fluorescence, higher = more signal;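 also: fluorescence read at 667 nm with signal to noise per printed feature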
# [2] = ATP-based viability of Huh7 replicon cells – cell-based, CellTiter-Glo luminescence, basal, 48 h, cytotoxicity control for HCV replication inhibitor project, primary screen (AID 1143); conditions: higher = more signal, called active from +8 up or from −8 down;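 also: Huh7 hepatoma cells carrying a hepatitis C replication reporter with no stimulus; test concentration not given here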
# [3] = Pseudomonas biofilm growth suppression – PAO1 strain, BacTiter-Glo luminescence, LB-PBS, primary screen (AID 1144); conditions: P. aeruginosa PAO1 biofilm, 12 h, higher = more signal
# [4] = basal CRE-LacZ reporter activity in PC12 – cell-based, unstimulated, primary screen (AID 1145); conditions: no forskolin, luminescence, 4.5 h, higher = more signal, called active from +8 up or from −8 down
# [5] = forskolin-driven CRE-LacZ activity in PC12 – cell-based, CRE-LacZ reporter, forskolin-stimulated, primary screen (AID 1146); conditions: luminescence, 4.5 h, higher = more signal, called active from +8 up or from −8 down;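 also: PC12 cells with 6xCRE LacZ reporter stimulated by forskolin 10 µM; beta-galactosidase reporter signal reflecting CREB driven transcription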
# [6] = target: Streptavidin (Streptomyces avidinii) (UniProt P22629); assay: compounds binding control protein streptavidin – biophysical, small-molecule microarray, 635/667 nm fluorescence, artefact control for SMM compound annotation, primary screen (AID 1147); conditions: higher = more signal;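 also: signal reflects streptavidin binding to arrayed compounds as a control protein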
# Chain of Streptavidin (Streptomyces avidinii) (P22629 whole entry, looked up): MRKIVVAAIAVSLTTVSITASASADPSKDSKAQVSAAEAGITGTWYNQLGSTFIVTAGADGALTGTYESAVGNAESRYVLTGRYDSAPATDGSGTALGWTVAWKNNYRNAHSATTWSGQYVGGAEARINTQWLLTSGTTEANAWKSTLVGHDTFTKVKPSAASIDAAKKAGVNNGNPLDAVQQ
# [7] = probe aInhba binding on compound microarray – biochemical, small-molecule microarray, 635/667 nm fluorescence, primary screen (AID 1148); conditions: higher = more signal;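 also: score merges 667nm spot fluorescence with signal-to-noise for antibody binding to printed compounds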
# Torsin-1A (Homo sapiens) [8] = target: Torsin-1A (Homo sapiens) (UniProt O14656); assay: TOR1A wild-type binding on microarray – cell lysate, small-molecule microarray, lysate, 635/667 nm, primary screen (AID 1149); conditions: COS7 hTOR1A-WT lysate, 635 nm fluorescence, higher = more signal
# Chain of Torsin-1A (Homo sapiens) (O14656 whole entry, looked up): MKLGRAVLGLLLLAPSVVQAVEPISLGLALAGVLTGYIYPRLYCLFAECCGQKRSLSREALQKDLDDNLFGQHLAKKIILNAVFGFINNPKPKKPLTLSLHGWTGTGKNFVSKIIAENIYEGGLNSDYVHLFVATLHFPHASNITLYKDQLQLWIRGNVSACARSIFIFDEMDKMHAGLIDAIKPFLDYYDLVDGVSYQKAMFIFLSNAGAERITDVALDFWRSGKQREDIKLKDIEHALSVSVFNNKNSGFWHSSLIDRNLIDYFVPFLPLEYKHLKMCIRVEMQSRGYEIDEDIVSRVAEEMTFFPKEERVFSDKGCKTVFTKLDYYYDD
# Torsin-1A (Homo sapiens) [9] = target: Torsin-1A (Homo sapiens) (UniProt O14656); assay: torsin A mutant lysate binding on microarrays – cell lysate, small-molecule microarray, COS7 lysate, 635/667 nm fluorescence, primary screen (AID 1150); conditions: COS7 hTOR1A mutant lysate, 635 nm fluorescence, higher = more signal;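 also: score pools 667 nm emission and signal to noise measuring lysate protein binding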
# [10] = system: Sonic hedgehog protein (Shh); assay: Sonic hedgehog microarray binding compounds – biochemical, small-molecule microarray, 635/667 nm fluorescence, primary screen (AID 1151); conditions: 635 nm fluorescence, higher = more signal;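 also: Shh protein binding to compounds spotted on small-molecule microarray slides; score combines spot fluorescence intensity with signal-to-noise across triplicate slides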
# [11] = optical density shifts of acrAB sulA E. coli – strain DRC41, OD650, 48 h, E. coli filamentation inducer project, primary screen (AID 1152); conditions: higher = more signal, called active from +8 up or from −8 down;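 also: E. coli MC1000 strain DRC41 lacking acrAB efflux pump and sulA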
# [12] = probe aLefty1 binding on compound microarray – biochemical, small-molecule microarray, 635/667 nm fluorescence, primary screen (AID 1153); conditions: higher = more signal;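 also: score merges spot fluorescence with signal-to-noise ratio from the scanned slide images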
# [13] = plasmodial surface anion channel blockers, osmotic lysis – cell-based, P. falciparum Indochina, OD700, 1 h, primary screen (AID 1154); conditions: P. falciparum Indochina infected RBC osmotic lysis, higher = more signal, called active from +8 up or from −8 down
# [14] = plasmodial surface anion channel blockers, osmotic lysis – cell-based, P. falciparum Indochina, OD700, 2 h, primary screen (AID 1155);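 also: lysis reports solute entry through the parasite surface anion channel PSAC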; conditions: P. falciparum Indochina infected erythrocytes, higher = more signal, called active from +8 up or from −8 down
# [15] = changes in parasitized red cell lysis, either direction – P. falciparum Indochina, OD700, 3 h, PSAC antagonist project, primary screen (AID 1156); conditions: P. falciparum-infected erythrocytes, osmotic lysis, higher = more signal, called active from +8 up or from −8 down
# [16] = plasmodial surface anion channel blockers, osmotic lysis – cell-based, P. falciparum Indochina, OD700, 18 h, primary screen (AID 1157); conditions: P. falciparum Indochina infected erythrocytes, osmotic lysis OD700, 18 h; higher = more signal, called active from +8 up or from −8 down
# [17] = S6 kinase pathway phospho-S6 level changes – cell-based, A549, cytoblot, luminescence, serum-stimulated, primary screen (AID 1158); conditions: 5 h, higher = more signal;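 also: serum-stimulated A549 lung adenocarcinoma cells; signal is phosphorylated S6 detected by cytoblot immunostaining with HRP secondary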
# [18] = target: NADPH oxidase 2 (Homo sapiens) (UniProt P04839); assay: compounds shifting NOX2 Amplex Red fluorescence – cell-based, HEK293-NOX2, PMA-stimulated, NOX inhibitor project, primary screen (AID 1159); conditions: 45 min, higher = more signal, called active from +8 up or from −8 down; also: test concentration not given here
# Chain of NADPH oxidase 2 (Homo sapiens) (P04839 whole entry, looked up): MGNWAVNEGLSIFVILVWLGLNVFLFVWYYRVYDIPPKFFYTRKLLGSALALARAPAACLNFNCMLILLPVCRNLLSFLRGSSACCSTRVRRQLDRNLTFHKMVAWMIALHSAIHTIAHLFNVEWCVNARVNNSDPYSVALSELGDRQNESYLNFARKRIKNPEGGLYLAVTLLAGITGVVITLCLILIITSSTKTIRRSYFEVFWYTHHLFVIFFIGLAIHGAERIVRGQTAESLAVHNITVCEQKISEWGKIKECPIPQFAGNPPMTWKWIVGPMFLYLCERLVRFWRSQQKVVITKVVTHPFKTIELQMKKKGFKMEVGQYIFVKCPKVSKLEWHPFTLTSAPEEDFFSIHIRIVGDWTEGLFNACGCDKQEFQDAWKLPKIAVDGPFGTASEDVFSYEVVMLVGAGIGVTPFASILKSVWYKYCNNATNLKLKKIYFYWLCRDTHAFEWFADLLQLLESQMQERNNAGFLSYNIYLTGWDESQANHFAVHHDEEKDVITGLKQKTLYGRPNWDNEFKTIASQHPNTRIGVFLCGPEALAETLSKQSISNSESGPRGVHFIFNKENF
# [19] = target: NADPH oxidase 4 (Homo sapiens) (UniProt Q9NPH5); assay: compounds shifting NOX4 Amplex Red fluorescence – cell-based, HEK293-NOX4, tetracycline-induced, NOX inhibitor project, primary screen (AID 1160); conditions: HEK293-NOX4, Amplex Red H2O2 fluorescence, 45 min; higher = more signal, called active from +8 up or from −8 down
# Chain of NADPH oxidase 4 (Homo sapiens) (Q9NPH5 whole entry, looked up): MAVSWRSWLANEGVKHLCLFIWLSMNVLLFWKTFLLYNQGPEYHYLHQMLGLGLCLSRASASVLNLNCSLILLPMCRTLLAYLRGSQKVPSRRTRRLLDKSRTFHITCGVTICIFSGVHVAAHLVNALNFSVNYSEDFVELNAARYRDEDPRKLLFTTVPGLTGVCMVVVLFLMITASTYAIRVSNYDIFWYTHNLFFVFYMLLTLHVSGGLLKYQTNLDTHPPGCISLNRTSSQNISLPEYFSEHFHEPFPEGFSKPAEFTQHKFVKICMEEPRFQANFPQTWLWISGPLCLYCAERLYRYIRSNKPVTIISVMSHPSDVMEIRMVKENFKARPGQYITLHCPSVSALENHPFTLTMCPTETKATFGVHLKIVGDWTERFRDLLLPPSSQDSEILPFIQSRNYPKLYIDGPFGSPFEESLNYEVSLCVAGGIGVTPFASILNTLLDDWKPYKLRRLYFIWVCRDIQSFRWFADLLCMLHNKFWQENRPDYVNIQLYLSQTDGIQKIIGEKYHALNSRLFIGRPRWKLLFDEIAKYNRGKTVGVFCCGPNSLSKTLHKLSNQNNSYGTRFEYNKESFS
# [20] = target: NADPH oxidase 5 (Homo sapiens) (UniProt Q96PH1); assay: compounds shifting NOX5 Amplex Red fluorescence – cell-based, HEK293-NOX5, NOX inhibitor project, primary screen (AID 1161); conditions: HEK293-NOX5, ionomycin, 45 min, higher = more signal
# Chain of NADPH oxidase 5 (Homo sapiens) (Q96PH1 whole entry, looked up): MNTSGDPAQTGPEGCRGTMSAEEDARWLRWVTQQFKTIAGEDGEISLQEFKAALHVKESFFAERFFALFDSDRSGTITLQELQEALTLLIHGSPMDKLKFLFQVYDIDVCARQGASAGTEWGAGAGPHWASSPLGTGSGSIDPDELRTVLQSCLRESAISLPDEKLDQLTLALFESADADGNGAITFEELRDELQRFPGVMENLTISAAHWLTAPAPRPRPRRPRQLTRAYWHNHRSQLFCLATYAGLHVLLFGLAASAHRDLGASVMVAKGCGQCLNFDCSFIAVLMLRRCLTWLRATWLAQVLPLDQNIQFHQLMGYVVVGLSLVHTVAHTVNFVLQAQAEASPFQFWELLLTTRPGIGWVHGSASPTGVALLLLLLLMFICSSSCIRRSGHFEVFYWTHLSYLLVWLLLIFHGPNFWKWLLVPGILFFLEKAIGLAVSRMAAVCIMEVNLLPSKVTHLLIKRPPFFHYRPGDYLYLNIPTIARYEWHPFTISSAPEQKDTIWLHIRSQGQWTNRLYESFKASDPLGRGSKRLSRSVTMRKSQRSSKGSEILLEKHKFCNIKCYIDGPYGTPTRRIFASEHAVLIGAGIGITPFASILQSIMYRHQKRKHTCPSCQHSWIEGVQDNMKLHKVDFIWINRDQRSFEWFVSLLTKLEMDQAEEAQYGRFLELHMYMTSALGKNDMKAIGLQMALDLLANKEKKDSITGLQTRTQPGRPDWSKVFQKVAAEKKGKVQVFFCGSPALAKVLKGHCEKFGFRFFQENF
SMILES,composite z-score [1],z-score [2],z-score [3],z-score [4],z-score [5],composite z-score [6],composite z-score [7],composite z-score (Torsin-1A (Homo sapiens) [8]),composite z-score (Torsin-1A (Homo sapiens) [9]),composite z-score [10],z-score [11],composite z-score [12],z-score [13],z-score [14],z-score [15],z-score [16],z-score [17],z-score [18],z-score [19],z-score [20]
COC(=O)[C@@]1(Cc2ccccc2)[C@H]2c3cc(C(=O)N(C)C)n(Cc4ccc(C(F)(F)F)nc4)c3C[C@H]2CN1C(=O)c1ccccc1,0.598,-1.94 (inactive),-0.0691 (inactive),-0.189 (inactive),0.484 (inactive),2.08,0.433,0.167,0.511,-0.561,-1.64 (inactive),1.1,1.5 (inactive),0.234 (inactive),1.3 (inactive),0.715 (inactive),0.184,0.0745 (inactive),-1.31 (inactive),-3.12
O=C(NCCN1CCOCC1)[C@@H]1c2ccccc2C(=O)N(Cc2ccc(OC(F)(F)F)cc2)[C@H]1c1ccc(CO)cc1,0.0235,-0.281 (inactive),-0.0358 (inactive),0.558 (inactive),0.338 (inactive),-0.119,-0.0762,-0.282,0.459,-0.0784,-0.288 (inactive),-0.222,1.09 (inactive),0.655 (inactive),1.74 (inactive),-0.161 (inactive),-0.219,0.134 (inactive),0.891 (inactive),2.07
COc1ccc(C(=O)Nc2ccc3c(c2)[C@@]2(O[C@H](CCO)[C@@H]([Si](C)(C)c4ccc(OC)cc4)[C@@H]2C)C(=O)N3Cc2ccccc2)cc1,0.0753,-8.09 (active),-0.0986 (inactive),5.6 (inactive),-0.352 (inactive),0.0576,0.288,-0.193,0.46,1.93,-0.134 (inactive),0.778,3.2 (inactive),0.98 (inactive),0.768 (inactive),-0.188 (inactive),0.721,-4.96 (inactive),-1.62 (inactive),0.371
CCCC[C@H]1OB(O)C[C@H]2C1=C(COc1ccccc1)C[C@H]1C(=O)C=CC(=O)[C@H]12,0.119,-0.578 (inactive),-0.327 (inactive),6.38 (inactive),2.07 (inactive),0.0073,-0.158,0.372,0.274,1.38,1.55 (inactive),-0.134,1.49 (inactive),0.0962 (inactive),0.129 (inactive),0.134 (inactive),-0.0871,-0.429 (inactive),-1.48 (inactive),-5.03
